Values quoted from earlier work, collected in PubChem BioAssay AID977611.
Among all 3,900 compounds or so, about 3,900 (100%) were called active. The limit is not given here; nearly all actives have Kd up to about 4200 µM. So high a share suggests a set chosen from earlier hits. The list shows a part of the results. *1 amine or outer side, *2 acyl side, *3 side chain or, on linkers, in order; H or OH if unused. Where a SMILES comes first, the peptide text is derived from it. Non-standard residues stand in square brackets, D forms with d. Square brackets hold non-standard residues; d marks the D form. Residues, ends and D or L forms follow the SMILES beside them. Bridges are numbered along the chain shown (N, C = ends). Peptide text beside a SMILES is read from it. [ ]: non-standard residue; d: D form. The star is where a group is joined. X1 = C[C@@](/C=C/CC=[*:3])(N[*:1])C(=O)[*:2]; Orn(CH(NH2)2) = NC(N)NCCC[C@H](N)C(=O)O; Lys(Me2) = CN(C)CCCC[C@H](N)C(=O)O; Lys(Me) = CNCCCC[C@H](N)C(=O)O; S5 = C=CCCC[C@](C)(N)C(=O)O; ΔPro = O=C(O)[C@@H]1C=CCN1; Butyryl = CCCC(=O)*

Test: PubChem AID 977611
Details: PDB protein-ligand complexes, literature Kd

O=c1cc(-c2ccc(O)cc2)oc2ccccc12
Kd (protein: Tankyrase-2, PDB entry 4kzq): 788 nM (active)

CC[C@H](C)[C@H](N)C(=O)N[C@H](C(=O)NCC(=O)NCC(=O)N[C@@H](Cc1ccc(O)cc1)C(=O)N1CCC[C@H]1C(=O)N[C@@H](Cc1c[nH]c2ccccc12)C(=O)N[C@@H](Cc1c[nH]c2ccccc12)C(=O)N[C@@H](CCSC)C(=O)O)C(C)C (H-IVGGYPWWM-OH)
Kd (protein: Hepatocyte growth factor HGF-Beta V495, PDB entry 4o3t): 43000 nM (active)

CC(C)C[C@H](NC(=O)[C@@H]1CCCN1C(=O)[C@H](CO)NC(=O)[C@H](Cc1ccc(O)cc1)NC(=O)[C@@H](NC(=O)[C@H](Cc1c[nH]c2ccccc12)NC(=O)[C@H](CO)NC(=O)[C@H](CCCNC(N)N)NC(=O)[C@H](CCC(=O)O)NC(=O)[C@H](CC(=O)O)NC(=O)[C@@H](NC(=O)[C@@H]1C=CCN1C(=O)[C@H](Cc1ccccc1)NC(=O)[C@@H](N)Cc1ccc(O)cc1)[C@@H](C)O)C(C)C)C(=O)N[C@@H](Cc1c[nH]cn1)C(=O)O (H-YF[ΔPro]TDE[Orn(CH(NH2)2)]SWVYSPLH-OH)
Kd (protein: clathrin adaptor AP-2 complex subunit beta-1, PDB entry 3h1z): 22000 nM (active)

CC[C@H](C)[C@H](NC(=O)[C@@H]1CCCN1C(=O)CNC(=O)[C@H](CC(N)=O)NC(=O)[C@@H]1CCCN1C(=O)[C@H](CO)NC(=O)[C@H](Cc1ccccc1)NC(=O)[C@H](CC(C)C)NC(=O)[C@H](Cc1ccc(O)cc1)NC(=O)[C@@H](N)CC(N)=O)C(=O)N[C@@H](C)C(=O)N[C@@H](CCCNC(N)N)C(=O)N[C@@H](C)C(=O)N[C@@H](Cc1c[nH]c2ccccc12)C(=O)O (H-NYLFSPNGPIA[Orn(CH(NH2)2)]AW-OH)
Kd (protein: Ephrin type-B receptor 4, PDB entry 2bba): 70 nM (active)

CC(C)C[C@H](NC(=O)[C@H](Cc1ccc(O)cc1)NC(=O)[C@H](CO)NC(=O)CNC(=O)[C@H](Cc1ccc(O)cc1)NC(=O)[C@@H]1CCCN1C(=O)[C@H](Cc1ccc(O)cc1)NC(=O)[C@H](Cc1c[nH]c2ccccc12)NC(=O)[C@@H](NC(=O)[C@@H](N)CCCNC(N)N)C(C)C)C(=O)N[C@H](C(=O)N[C@@H](C)C(=O)N[C@@H](CO)C(=O)NCC(=O)N[C@@H](CO)C(=O)O)[C@@H](C)O (H-[Orn(CH(NH2)2)]VWYPYGSYLTASGS-OH)
Kd (protein: Concanavalin A(ConA), PDB entry 1jyc): 46000 nM (active)

CC[C@H](C)[C@@H]1NC(=O)[C@@](C)(NC(=O)[C@H](CCC(N)=O)NC(=O)[C@@H]2CCCN2C(=O)[C@H](Cc2c[nH]c3ccccc23)NC(=O)[C@@H](N)CCCNC(N)N)CCC/C=C\C/C=C/[C@@](C)(C(=O)N[C@@H](Cc2c[nH]cn2)C(=O)N[C@H](C(=O)N[C@@H](CCCNC(N)N)C(=O)N[C@@H](CCCNC(N)N)C(=O)N[C@H](C(=O)N[C@@H](Cc2c[nH]c3ccccc23)C(=O)O)C(C)C)C(C)C)NC(=O)[C@H](CC(=O)O)NC(=O)[C@H](CC(C)C)NC1=O (H-[Orn(CH(NH2)2)]WPQ[S5]ILD[X1]HV[Orn(CH(NH2)2)][Orn(CH(NH2)2)]VW-OH; staple (Z) 5-9)
Kd (protein: Catenin beta-1, PDB entry 4djs): 13 nM (active)

CC[C@H](C)[C@H](NC(=O)[C@@H]1CCCN1C(=O)CNC(=O)[C@H](C)N)C(=O)N[C@@H](CO)C(=O)N[C@@H](CC(C)C)C(=O)N[C@@H](CC(N)=O)C(=O)N[C@@H](Cc1c[nH]c2ccccc12)C(=O)N[C@@H](Cc1ccccc1)C(=O)N[C@@H](CCC(=O)O)C(=O)N[C@@H](CCC(=O)O)C(=O)N[C@@H](CC(C)C)C(=O)N[C@@H](CO)C(=O)N[C@@H](C)C=O (H-AGPISLNWFEELSA-aldehyde)
Kd (protein: Partner and localizer of BRCA2, PDB entry 3eu7): 660 nM (active)

CCCC(=O)NCCCC[C@H](NC(=O)[C@]1([C@@H](C)O)N[C@@](O)([C@@H](N)CCCN=C(N)N)O1)C(=O)N[C@@H](CCC(N)=O)C(=O)N[C@H](C(=O)N[C@@H](C)C(=O)N[C@@H](CCCN=C(N)N)C(=O)O)[C@@H](C)O (H-[X1]K(Butyryl)QTAR-OH)
Kd (protein: NAD-DEPENDENT PROTEIN DEACETYLASE SIRTUIN-3, MITOCHONDRIAL Sirt3, PDB entry 4v1c): 25100 nM (active)

C[C@H](N)C(=O)N[C@@H](CCCN=C(N)N)C(=O)N[C@H](C(=O)N[C@@H](CCCCN)C(=O)N[C@@H](CCC(N)=O)C(=O)N[C@H](C(=O)N[C@@H](C)C(=O)N[C@@H](CCCN=C(N)N)C(=O)N[C@@H](CCCCN)C(=O)N[C@@H](CO)C(=O)N[C@H](C(=O)NCC(=O)O)[C@@H](C)O)[C@@H](C)O)[C@@H](C)O
Kd (protein: histone acetyltransferase Hat1p/Hat2p/H4 peptide complex, PDB entry 4psx): 340 nM (active)

H-GCARSEG-OH
Kd (protein: WD repeat-containing protein 5, WDR5, PDB entry 4es0): 103 nM (active)

H-TKQTARK(Ac)S-NH2
Kd (protein: Protein AF-9 AF9 YEATS, PDB entry 4tmp): 3700 nM (active)

C[C@H](N)C(=O)N[C@@H](CCCN=C(N)N)C(=O)N[C@H](C(=O)N[C@@H](CCCCN)C(=O)N[C@@H](CCC(N)=O)C(=O)N[C@H](C(=O)N[C@@H](C)C(=O)N[C@@H](CCCN=C(N)N)C(=O)N[C@@H](CCCCN)C(=O)N[C@@H](CO)C(=O)O)[C@@H](C)O)[C@@H](C)O
Kd (protein: DNA (cytosine-5)-methyltransferase 3A DNMT3A-DNMT3L, PDB entry 4u7t): 2140 nM (active)

H-ARTAA-OH
Kd (protein: WD repeat-containing protein 5 WDR5, PDB entry 4o45): 70000 nM (active)

C[C@H](N)C(=O)N[C@@H](C)C(=O)N[C@@H](C)C(=O)N[C@@H](C)C(=O)N[C@@H](C)C(=O)N[C@@H](C)C(=O)N[C@@H](C)C(=O)N[C@@H](C)C(=O)N[C@@H](C)C(=O)N[C@@H](C)C(=O)O
Kd (protein: Transportin 1 (Trn1), PDB entry 2z5o): 1000 nM (active)

CNCCCC[C@H](NC(=O)[C@H](CCCNC(N)N)NC(=O)[C@H](C)NC(=O)[C@@H](NC(=O)[C@H](CCC(N)=O)NC(=O)[C@H](CCCCN)NC(=O)[C@@H](N)[C@@H](C)O)[C@@H](C)O)C(=O)N[C@@H](CO)C(=O)O (H-TKQTA[Orn(CH(NH2)2)][Lys(Me)]S-OH)
Kd (protein: SAWADEE HOMEODOMAIN HOMOLOG 1, PDB entry 4iuu): 2220 nM (active)

C[C@H](NC(=O)[C@@H](NC(=O)[C@H](CCC(N)=O)NC(=O)[C@H](CCCCN)NC(=O)[C@@H](N)[C@@H](C)O)[C@@H](C)O)C(=O)N[C@@H](CCCNC(N)N)C(=O)N[C@@H](CCCCN(C)C)C(=O)N[C@@H](CO)C(=O)O (H-TKQTA[Orn(CH(NH2)2)][Lys(Me2)]S-OH)
Kd (protein: SAWADEE HOMEODOMAIN HOMOLOG 1, PDB entry 4iut): 1900 nM (active)

CNCCCC[C@H](NC(=O)[C@H](CCCNC(N)N)NC(=O)[C@H](C)NC(=O)[C@@H](NC(=O)[C@H](CCC(N)=O)NC(=O)[C@H](CCCCNC)NC(=O)[C@@H](N)[C@@H](C)O)[C@@H](C)O)C(=O)N[C@@H](CO)C(=O)N[C@H](C(=O)O)[C@@H](C)O (H-T[Lys(Me)]QTA[Orn(CH(NH2)2)][Lys(Me)]ST-OH)
Kd (protein: SAWADEE HOMEODOMAIN HOMOLOG 1, PDB entry 4iuv): 1900 nM (active)
